# Experimental data taken from ChEMBL document CHEMBL3988442, “University of Dundee, Small-Polar-MMV Screening Library” (2021).
# Screen size: about 48,000 compounds; about 13,000 (27%) showed an effect of 50% or more. This is one part of the list.
# Test system: Wolbachia pipientis
# Experiment: Anti-Wolbachia Cell-Based Screen
# Format: functional
# Parameters: scale not given: in the data most compounds retested in dose-response had high values
# Details: 5 µM
row,SMILES,Percent Effect [%]
1,CN1CCc2onc(Cn3cccc3)c2C1.O=C(O)C(F)(F)F,-7.222
2,Cl.Cn1nc(C2CCCN(Cc3cccs3)C2)c2nccnc21 (stereo not given),122.9
3,O=C(c1ccc2[nH]ccc2c1)N1Cc2nc(CN3CCCC3)oc2C1,-7.855
4,COc1ccccc1C1CNC(=O)c2nc(-c3cn(C)nc3C)[nH]c2C1 (stereo not given),-4.665
5,CC(=O)c1cnc(NCCN2CCCC2)nc1C,107.9
6,CN(C)C(C(=O)N1CCN(CC(F)(F)F)CC1)c1ccccc1F (stereo not given),-7.118
7,O=C(O)c1ccc(S(=O)(=O)Nc2ccc(Cl)c(F)c2)c(F)c1,4.995
8,CCc1ccc(CN2CCN(c3cccc(OC)c3)C(=O)C2)nc1,111.5
9,CC(=O)c1ccc(Cl)c(Cl)c1OCC(=O)NC(N)=O,29.22
10,Cc1ccc2[nH]c(CN(C)c3cc(CCN)nc(C)n3)nc2c1,1.379
11,Cc1ncsc1-c1nc(CC2CCN(C)CC2)nn1Cc1ccccc1,-11.92
12,COc1cc(OC)cc(-n2ccnc2-c2cc3n(n2)CCNC3)c1,-3.796
13,NC(=O)c1ccc(-n2ccnc2C2CC2)cc1N1CCCC1,30.18
14,COc1cccc(C(=O)NC(C)CCN2CCOCC2)c1F (stereo not given),4.529
15,COC[C@@]12CC[C@@H](N3CCOCC3)C[C@H]1CCN(c1ncccn1)C2,-5.007
16,Cc1cc(S(=O)(=O)Nc2cccc(-n3cccc3)c2)sc1C(=O)O,-5.79
17,Cc1nnc(CNC(C)c2cc(C)c(F)c(C)c2)s1 (stereo not given),61.57
18,CN(C)c1ncccc1CNC(=O)N1CCN(C)c2ccccc2C1,-11.25
19,CN(C)C(=O)[C@H]1C[C@@H]2CCN(Cc3ccoc3)C[C@@H]2O1.O=C(O)C(F)(F)F,113.2
20,Cc1ccc(CNCc2nnc3n2CCCC3C(F)(F)F)s1 (stereo not given),-0.9896
21,CCCc1nc(CN2CCCC(Cn3cncn3)C2)no1 (stereo not given),15.71
22,CCCNC(=O)CN(C)C1CCN(c2ccc(Cl)cc2)CC1,-1.782

row,SMILES,Percent Effect [%]
1,CC(=O)N(Cc1ncc(C)o1)C1CCN(Cc2sc(C)nc2C)C1 (stereo not given),115.4
2,Cc1ccc(C)c(CSc2nnc(C(N)C(C)C)o2)c1.Cl (stereo not given),129.6
3,Cc1ccc(OCC2CCCN(c3nc(CO)cs3)C2)cc1 (stereo not given),87.49
4,CCc1ncc(C(=O)NC(C)(C)C(=O)OC)s1,-4.518
5,CCC(C)(C)NC(=O)c1ccc(-c2ccco2)[nH]c1=O,-18
6,Cc1ccccc1C(=O)N1CCOCC1CN(C)C.O=CO (stereo not given),-21.7
7,O=C1CN(C(=O)C2CCCOC2)CCN1Cc1ccc(Cl)cc1 (stereo not given),-1.465
8,CCCn1cnnc1CNC1CSCCSC1,10.77
9,CC(=O)N1CCCC2(CN(Cc3ccc(C)s3)CCO2)C1.O=C(O)C(F)(F)F (stereo not given),0.2205
10,COc1cccc(COC(C)C(=O)NCc2nnc3n2CCC3)c1 (stereo not given),0.6682
11,CCNc1ncc(C(=O)N2CCC(c3ccccc3C(=O)O)C2)cn1 (stereo not given),-1.411
12,O=C(c1ccco1)N1CCCn2cnc(COCC3CC3)c2C1,-7.899
13,CS(=O)(=O)Cc1nc(C2CC2)nn1-c1ccccn1,-14.62
14,O=C1N(Cc2ccccc2F)CCCC12CCN(C1CCSCC1)C2 (stereo not given),-13.98
15,NC(=O)C1CCN(CCc2ccc(NCc3ccsc3)cc2)CC1,-14.27
16,CCc1ccsc1C(=O)NC(C#N)CC (stereo not given),105.4
17,CCc1ncncc1C(=O)N1CCN(Cc2ccco2)CC1,2.127
18,CN(C)c1ncc(I)c(C2CCCN2S(C)(=O)=O)n1 (stereo not given),113.9
19,CCOC1COC2(CCN(Cc3cccc(C)n3)CC2)C1.O=C(O)C(F)(F)F (stereo not given),109.8
20,CCn1ccnc1CNc1nccc(-c2c(C)nn(C)c2C)n1,-9.163
21,O=C1CN(Cc2cn(CC3CCN(C4CCSCC4)CC3)nn2)CCN1,-10.54
22,Cl.O=C(NC[C@@]1(COc2cnccn2)C[C@@H](O)[C@@H](O)C1)C1CCOCC1,-6.345

row,SMILES,Percent Effect [%]
1,CN1CCC(NC(=O)c2cc(Cl)cc(Br)c2O)C1=O (stereo not given),99.64
2,O=C1CC(c2ccccc2)C2(CCN(C(=O)c3cnccn3)CC2)N1 (stereo not given),-7.237
3,CC(c1ccccn1)N(C)C(=O)NCCn1c(=O)oc2ccccc21 (stereo not given),-13.01
4,CN(CC(O)C1CC1)C(=O)Nc1ccc(F)c(-n2cccc2)c1 (stereo not given),2.69
5,COCCN1C(=O)[C@]2(CC[C@@H]3CN(C(=O)NC(C)C)C[C@@H]32)N=C1C,32.84
6,CC(=O)Nc1ccc2nc(-c3nccn3CC(C)(C)CO)ccc2c1,3.908
7,O=C(Cn1ccc(=O)[nH]c1=O)NCC1Cc2ccccc2O1 (stereo not given),0.2234
8,COc1cc(NC(=O)CCn2nc(-c3cccs3)oc2=O)cc(OC)c1,106.6
9,CNC(=O)c1ccc(C(=O)N2CCCC(n3nc(C)cc3C)C2)cn1 (stereo not given),97.01
10,O=C(CN1CCN(c2ccc3nncn3n2)CC1)NC1CCCC1,0.9347
11,COc1nc2c(cc1C(=O)NCc1noc(Cc3cccs3)n1)CCC2,-29.09
12,CCc1ccc(C2CC(=O)Nc3cc(NS(C)(=O)=O)ccc32)o1 (stereo not given),85.79
13,CCc1nnsc1C(=O)NCC1CN(CC(C)C)CCO1 (stereo not given),19.89
14,Cc1ccn(CC(=O)Nc2cc(-c3ccncc3)[nH]n2)n1,-0.1185
15,CC(C)(C)CN1CCCC12Cc1ccccc1CNC2=O (stereo not given),188
16,Cc1ccc(CNc2ccn(CCC(N)=O)n2)c(Br)c1,-13.88
17,Cc1cccc(CN2CCc3ncnc(N4CCN(C)CC4)c3CC2)n1.O=C(O)C(F)(F)F.O=C(O)C(F)(F)F,101.7
18,Cn1ccnc1CN1CCN(Cc2ccccc2C#N)CC1,1.879
19,Cc1cnn(CC2CCCN2C(=O)c2ccccc2-n2cccn2)c1 (stereo not given),86.06
20,CC(C(=O)O)N1CC2(CCC1=O)CCN(CCc1ccccc1)CC2 (stereo not given),-3.737
21,Cc1cnn(CC2CCCN2C(=O)c2cc3ccccc3[nH]c2=O)c1 (stereo not given),-0.3129
22,COCCN(C)C[C@@H]1CN(C(=O)c2ccc(C)cc2)C[C@@H]1CO,166.3

row,SMILES,Percent Effect [%]
1,NC(=O)C(NC(=O)COC1CCCC1)c1ccccc1 (stereo not given),-1.81
2,CNC(=O)[C@@H]1C[C@H]2CN(C(=O)c3ccco3)C[C@H]2N1C(C)C.O=C(O)C(F)(F)F,99.89
3,O=C(O)C(c1ccc2[nH]ccc2c1)N1CCOCC1 (stereo not given),14
4,Cc1nc2c(cc1C(=O)O)CCN(Cc1ccsc1)CC2.O=C(O)C(F)(F)F.O=C(O)C(F)(F)F,107
5,CCN(CC(=O)Nc1c(C)n[nH]c1C)CC(O)c1ccc(C)cc1 (stereo not given),-7.699
6,COCC1CN(S(=O)(=O)c2ccccc2)Cc2ncnn2C1 (stereo not given),2.623
7,CN(C)S(=O)(=O)NC(=O)CC(c1ccccc1)C(F)(F)F (stereo not given),-3.128
8,COc1cc(CNc2cnn(CC(F)F)c2)ccc1O,77.84
9,COC1CCN(CCNC(=O)NC(C)c2cccc(Cl)c2)CC1 (stereo not given),14.59
10,O=C(CNC(=O)N(Cc1ccoc1)C1CCCCC1)N1CCCC1,-3.863
11,CC1CCN(C(=O)CSc2nc3c(cnn3CCO)c(=O)[nH]2)CC1,123.1
12,COc1ccccc1CN(C)C(=O)c1cc(CN2CCC(O)CC2)on1,-15.1
13,CSCc1noc(CN2CCC3(CC2)CC(=O)N(CC(C)C)C3)n1,6.142
14,Cc1nc(C2CCCN(C(=O)c3ccncc3)C2)c2sccn12 (stereo not given),112
15,CC(C)c1nc(C(=O)N2CCCC(N)CC2)cs1 (stereo not given),-4.509
16,O=C(c1ncoc1C1CC1)N1CCCN(CCCc2ccccc2)CC1,104.8
17,O=C(c1cccnc1)N1CCCC(c2ccnc3nccn23)C1 (stereo not given),79.76
18,CC(=O)N1CCC2(CC1)CC(C(C)C)=NO2,118.9
19,COC(=O)CC1CN(Cc2ccn(-c3ccc(F)cc3)n2)CCO1 (stereo not given),-16.13
20,Cn1c(=O)oc2cc(Nc3ncc(C#N)cc3Cl)ccc21,-1.67
21,COc1ccc(CNC(=O)NC2CCN(c3ccccc3)C2=O)cc1 (stereo not given),-1.645
22,O=C(c1cc[nH]n1)N1CCc2ncnc(N3CCSCC3)c2CC1,19.12

row,SMILES,Percent Effect [%]
1,CC(C)CNC(=O)NC(=O)CNc1ccccc1SCC(C)C#N (stereo not given),9.026
2,COCC(=O)N1CC[C@H]2C[C@@H](c3nnc(C4CC4)o3)O[C@@H]2C1,-4.608
3,Cc1cc(NC(=O)CN2CCn3c(nnc3C3CC3)C2)no1,-12.55
4,Nc1nc2c(c(N3CCOCC3)n1)CCN(C(=O)c1ccc[nH]1)CC2,39.51
5,O=C(O)C(F)(F)F.O=C(O)C(F)(F)F.c1cc2c(cc1CN1CC[C@H]3CO[C@H](CN4CCCC4)[C@H]3C1)OCO2,-12.98
6,COCCOc1ccc(NC(=O)N(C)Cc2ccsc2)cn1,-6.376
7,CC(=O)NC1CCN(c2nc(N(C)C)nc3c2CCCC3)CC1,10.24
8,CSc1ccccc1C(=O)N1CCN(C)C2(CCC(=O)N(C)CC2)C1 (stereo not given),119
9,CCc1nc(C)c(-c2nccn2CC2CCCCO2)[nH]1 (stereo not given),-5.573
10,Cc1csc([C@@H]2C[C@@H]3CCN(C(=O)c4cccn4C)C[C@H]3O2)n1,-10.26
11,CC(C)c1cc(C(=O)NCCc2nc3c(s2)CCC3)n(C)n1,118.8
12,O=C(NC[C@]1(O)CN(Cc2ccc(F)cc2)C[C@H]1O)c1ccccn1,127.5
13,CCc1cnc(CNC(=O)N2CCCC(C(=O)NC)C2)s1 (stereo not given),-0.4435
14,COCCn1ccc(NCc2cc3cc(F)ccc3o2)n1,97.47
15,O=C(O)C(F)(F)F.O=C(c1ccoc1)N1CC[C@H]2OCC[C@@]2(COc2ncccc2F)C1,0.551
16,CN(CCC(=O)N1CCCC(Cc2cccnc2)C1)Cc1cccnc1 (stereo not given),128.2
17,CC(C)NC(=O)C(C)S(=O)(=O)c1cc2c(cc1Cl)OCCO2 (stereo not given),-0.523
18,CCn1c(CN(C)C)nnc1C1CCN(Cc2cnc(C)nc2)CC1,-9.341
19,COc1ncccc1C(=O)NCC1Cc2ccccc2O1 (stereo not given),13.43
20,CN(C)CC(=O)N1CCc2ncnc(-c3ccoc3)c2CC1,-8.225
21,CC(C)CC(=O)N1CCN(C(=O)N(C)C)CC2(CC(=O)N(C)C2)C1 (stereo not given),-13.83
22,CCc1cc(NCCc2cnccn2)n2nc(C)c(C)c2n1,-4.525
